Data: PubChem BioAssay (NCI)
About 83,000 compounds went through this panel and 20% of them were active in at least one assay; those are over-represented in the sample as a whole.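 In brief: 96-well plates, 48 h treatment, single concentration, percent growth endpoint.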 The source made the active and inactive calls. The calls were made as follows: active = growth percent below 10; inactive = the rest.

test system: MDA-MB-468 breast; test: NCI-60 one-dose screen, 48 h (100 = growth as untreated, 0 = no growth, -100 = all killed); conditions: 10 µM unless noted

Row | SMILES | growth
1 | COc1ccc(/C=C/C(=O)/C=C(/C=C/c2ccc(OC)c(OC)c2OC)OB(F)F)c(OC)c1OC | 39.1% (inactive)
2 | COC(=O)[C@]12CC[C@@H](C)[C@H](C)[C@@H]1C1=CC(=O)[C@@H]3[C@@]4(C)C[C@@H](O)[C@H](O)[C@@]5(C)COC(=C45)C[C@@]3(C)[C@]1(C)CC2 | 44.2% (inactive)
3 | CC1(C)CC[C@]2(C(=O)N3CCCNCC3)CC[C@]3(C)C(=CC[C@@H]4[C@@]5(C)CCC(=O)C(C)(C)[C@@H]5CC[C@]43C)[C@H]2C1 | 106% (inactive)
4 | CS(=O)(=O)Nc1cc(-c2ccc3ncc(C#N)c(Nc4ccc(F)c(Cl)c4)c3c2)cnc1Cl | -48.7% (active)
5 | Cc1cccc2nc3c(n12)C(=O)C(=O)c1ccccc1-3 | 79.9% (inactive)
6 | C=C(C)[C@@H]1CC[C@]2(C)[C@H](CC(=O)N[C@H]3[C@@H]4C[C@](C)(C(=O)OC)CC[C@]4(C)CC[C@]32C)[C@@]1(C)CCC#N | 83.3% (inactive)
7 | COC(=O)c1ccccc1C(=O)c1c(C)cc(C)cc1C | 103% (inactive)
8 | CC(=O)[C@H]1CC[C@H]2[C@@H]3C[C@H](C)C4=CC(=O)CC[C@]4(C)[C@H]3C(=O)C[C@]12C | 106% (inactive)
9 | CCN(CC)CC#CCOC(=O)[C@]1(C)CCC[C@]2(C)c3ccc(C(C)C)cc3CC[C@@H]12 | 65.3% (inactive)
10 | CCOC(=O)c1cc(C(=O)c2ccc(OC)c(OC)c2)n2ccc(-c3ccccn3)cc12 | 74.9% (inactive)
11 | CC1(COc2ccc3ncc(C#Cc4cncc(C(=O)Nc5cccc(C(F)(F)F)c5)c4)n3n2)COC1 | 102% (inactive)
